Screening data deposited in PubChem by The Scripps Research Institute Molecular Screening Center.
Hits are enriched below; roughly 3.4% of the tested compounds scored in any of these assays.
PLCg1 inh – blocks human PLC-gamma1 enzyme activity. P19174. actives 0.84% (n = 370,000). purified PLC-gamma1, fluorogenic substrate, fluorescence. AID 720700. inhibition, % at 12.2 µM; in the data active means inhibition above about 9.5%
ADAM10 inh – ADAM10 inhibition, QFRET primary screen; O14672; recombinant ADAM10, EDANS/DABCYL FRET peptide cleavage, 3 h; inhibition, % at 7 µM; actives 0.62% (n = 370,000);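 active means inhibition above a per-campaign cutoff equal to the mean of compounds falling between control-based bounds plus 3 SD, cut at about 20% in these data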
ADAM17 inh – inhibitors of human ADAM17. inhibition, % at 6.95 µM. recombinant ADAM17, EDANS/DABCYL FRET peptide cleavage. actives 0.83% (n = 370,000);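 active means inhibition above the mean of compounds lying between control limits plus 3 SD, set per campaign, cut at about 8.5% in these data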
proKLK7 act – activators of human kallikrein-7 zymogen; AID 652039; P49862; activation, % at 7 µM; purified proKLK7, EDANS-DABCYL substrate fluorescence; 100% is mature enzyme control, 0% vehicle; actives 0.9% (n = 370,000);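 active means activation above the mean of all tested compounds plus 3 SD, computed per campaign excluding outliers beyond control limits, cut at about 13% in these data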
PLC-beta3 inh – inhibitors of human phospholipase C beta3. inhibition, % at 12.2 µM. AID 720704. Q01970. Purified PLC-beta3, fluorogenic substrate, fluorescence. actives 0.18% (n = 370,000); in the data active means inhibition above about 11%
Target sequence (Q01970 whole entry, looked up): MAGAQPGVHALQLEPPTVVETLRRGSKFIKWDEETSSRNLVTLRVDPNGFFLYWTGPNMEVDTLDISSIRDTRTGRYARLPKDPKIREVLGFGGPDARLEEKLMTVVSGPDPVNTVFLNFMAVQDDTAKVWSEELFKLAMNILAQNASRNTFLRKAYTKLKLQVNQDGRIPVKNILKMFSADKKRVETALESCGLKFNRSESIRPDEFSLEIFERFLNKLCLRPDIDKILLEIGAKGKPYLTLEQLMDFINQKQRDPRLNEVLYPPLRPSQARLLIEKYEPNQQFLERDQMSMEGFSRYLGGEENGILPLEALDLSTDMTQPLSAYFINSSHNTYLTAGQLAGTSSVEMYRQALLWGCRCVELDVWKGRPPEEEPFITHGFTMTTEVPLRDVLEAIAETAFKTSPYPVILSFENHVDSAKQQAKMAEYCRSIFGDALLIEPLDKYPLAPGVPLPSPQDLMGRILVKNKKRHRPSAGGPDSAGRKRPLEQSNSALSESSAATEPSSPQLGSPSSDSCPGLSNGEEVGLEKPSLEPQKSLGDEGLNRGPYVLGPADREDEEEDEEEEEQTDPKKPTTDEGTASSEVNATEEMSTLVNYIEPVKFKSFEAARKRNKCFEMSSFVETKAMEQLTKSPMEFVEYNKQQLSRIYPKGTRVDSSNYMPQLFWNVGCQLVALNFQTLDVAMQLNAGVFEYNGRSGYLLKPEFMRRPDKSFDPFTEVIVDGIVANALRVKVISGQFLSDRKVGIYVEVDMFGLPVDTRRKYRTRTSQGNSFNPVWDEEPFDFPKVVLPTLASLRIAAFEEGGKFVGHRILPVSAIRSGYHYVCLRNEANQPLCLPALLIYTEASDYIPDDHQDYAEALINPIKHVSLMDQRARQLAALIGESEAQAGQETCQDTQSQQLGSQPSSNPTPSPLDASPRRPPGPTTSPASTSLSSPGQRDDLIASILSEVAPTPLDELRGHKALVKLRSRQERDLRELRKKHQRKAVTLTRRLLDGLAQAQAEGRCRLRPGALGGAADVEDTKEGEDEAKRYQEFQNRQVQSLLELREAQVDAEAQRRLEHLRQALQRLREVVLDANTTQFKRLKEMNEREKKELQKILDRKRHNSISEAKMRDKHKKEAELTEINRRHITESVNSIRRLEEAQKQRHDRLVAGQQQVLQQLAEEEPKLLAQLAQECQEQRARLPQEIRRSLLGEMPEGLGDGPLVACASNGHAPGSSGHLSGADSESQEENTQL
sPLA2-III inh – Blocks human group III sPLA2 activity | QFRET BODIPY PC-A2 liposome hydrolysis, fluorescence | inhibition, % at 12.2 µM | actives 0.56% (n = 370,000) | Q9NZ20;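 active means inhibition above mean plus 3 SD of compounds lying within the high and low control bounds, cut at about 19% in these data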
proKLK7 act conf – confirmation of human kallikrein-7 zymogen activators; shares compounds with proKLK7 act; purified proKLK7, EDANS-DABCYL substrate fluorescence; scaled: vehicle 0, mature enzyme 100; activation, % at 7 µM; actives 68% (n = 3,200);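 active means activation, as change over the incubation, above the mean of all tested compounds plus 3 SD, cut at about 13% in these data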
EDANS-DABCYL int – fluorescence interference counter-screen for KLK7 activators; shares compounds with proKLK7 act; EDANS-DABCYL substrate fluorescence interference, no enzyme, 4 h; solvent 0%, active enzyme control 100%; actives 80% (n = 3,200); activation, % at 7 µM;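 active means activation above the all-compound mean plus 3 SD, ignoring values outside control-based bounds, cut at about 4.8% in these data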;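 further: value is the 4 h activation minus the activation read at time zero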
Numbers stand for hits.

How did O=C(COC(=O)c1cc(Cl)ccc1O)NCC1CCCO1 (stereo not given) do in these assays?
PLCg1 inh: inactive; ADAM10 inh: inactive; ADAM17 inh: inactive; proKLK7 act: 46; PLC-beta3 inh: inactive; sPLA2-III inh: inactive; proKLK7 act conf: 80; EDANS-DABCYL int: 83

How did O=C(O)CCC(=O)N1CCN(c2nc(-c3ccccc3)c3ccccc3n2)CC1 do in these assays?
PLCg1 inh: inactive; ADAM10 inh: inactive; ADAM17 inh: inactive; proKLK7 act: 32; PLC-beta3 inh: inactive; sPLA2-III inh: inactive; proKLK7 act conf: inactive; EDANS-DABCYL int: 8.6

Results for Nn1c(SCC(=O)Nc2cccc3ccccc23)nnc1-c1cc(-c2ccc(Cl)cc2)n[nH]1 ?
PLCg1 inh: inactive; ADAM10 inh: inactive; ADAM17 inh: inactive; proKLK7 act: inactive; PLC-beta3 inh: inactive; sPLA2-III inh: inactive

Results for COc1ccc(COc2cc(-c3cccc(OC)c3)nc3ccc(N)cc23)cc1 ?
PLCg1 inh: inactive; ADAM10 inh: inactive; ADAM17 inh: inactive; proKLK7 act: 59; PLC-beta3 inh: inactive; sPLA2-III inh: inactive; proKLK7 act conf: inactive; EDANS-DABCYL int: inactive

How did CC(=O)COc1ccc2cc(-c3ccccc3)c(=O)oc2c1 do in these assays?
PLCg1 inh: inactive; ADAM10 inh: inactive; ADAM17 inh: inactive; proKLK7 act: 22.8; PLC-beta3 inh: inactive; sPLA2-III inh: inactive; proKLK7 act conf: 57.2; EDANS-DABCYL int: 72.9

Results for COC(=O)[C@]12C[C@H](CC(=O)NCc3ccccc3)C(=O)N(Cc3ccc(Cl)cc3Cl)C1=C[C@H](C1CCCC1)O[C@@H]2C ?
PLCg1 inh: inactive; ADAM10 inh: inactive; ADAM17 inh: inactive; proKLK7 act: inactive; PLC-beta3 inh: inactive; sPLA2-III inh: inactive

Results for COc1cccc(CNC(=O)CCCN2C(=O)COc3ccc(C)cc32)c1OC ?
PLCg1 inh: inactive; ADAM10 inh: inactive; ADAM17 inh: inactive; proKLK7 act: inactive; PLC-beta3 inh: inactive; sPLA2-III inh: inactive

What do the screens show for `COc1ccc(/C=C2\CC3(OC(=O)c4ccco4)CCCN2C3)cc1` (stereo not given)?
PLCg1 inh: inactive; ADAM10 inh: inactive; ADAM17 inh: inactive; proKLK7 act: inactive; PLC-beta3 inh: inactive; sPLA2-III inh: inactive

Results for CN(Cc1ccccc1)C(=O)OCc1cn(Cc2cc(F)ccc2F)nn1 ?
PLCg1 inh: inactive; ADAM10 inh: inactive; ADAM17 inh: inactive; proKLK7 act: inactive; PLC-beta3 inh: inactive; sPLA2-III inh: inactive

How did CCCCN(C)CCNC(=O)c1cc2cc3ccc(OC)cc3nc2o1 do in these assays?
PLCg1 inh: inactive; ADAM10 inh: inactive; ADAM17 inh: inactive; proKLK7 act: 100; PLC-beta3 inh: inactive; sPLA2-III inh: inactive; proKLK7 act conf: 54; EDANS-DABCYL int: 77

Results for CCc1cccc2cc3c(N)c(C(=O)Nc4ccc(S(=O)(=O)N5CCCC5)cc4)sc3nc12 ?
PLCg1 inh: inactive; ADAM10 inh: inactive; ADAM17 inh: inactive; proKLK7 act: 119; PLC-beta3 inh: inactive; sPLA2-III inh: inactive; proKLK7 act conf: 62; EDANS-DABCYL int: 57

Results for CC1CN(Cc2c(O)ccc3c(=O)c(-c4ccccc4)coc23)CC(C)O1 (stereo not given) ?
PLCg1 inh: inactive; ADAM10 inh: inactive; ADAM17 inh: inactive; proKLK7 act: 82; PLC-beta3 inh: inactive; sPLA2-III inh: inactive; proKLK7 act conf: 27; EDANS-DABCYL int: 26

How did Cc1cc(C)c2nc3sc(C(=O)N4CCOCC4)c(N)c3cc2c1 do in these assays?
PLCg1 inh: inactive; ADAM10 inh: inactive; ADAM17 inh: inactive; proKLK7 act: inactive; PLC-beta3 inh: inactive; sPLA2-III inh: inactive

How did CCc1cc2c(=O)c(-c3nc4ccccc4n3C)c(C)oc2cc1OC(C)=O do in these assays?
PLCg1 inh: inactive; ADAM10 inh: inactive; ADAM17 inh: inactive; proKLK7 act: 38; PLC-beta3 inh: inactive; sPLA2-III inh: inactive; proKLK7 act conf: 69; EDANS-DABCYL int: 66

What do the screens show for `CCCCNC(=O)CCC(=O)Nc1ccc2nc(N3CCOCC3)cc(C)c2c1`?
PLCg1 inh: inactive; ADAM10 inh: inactive; ADAM17 inh: inactive; proKLK7 act: inactive; PLC-beta3 inh: inactive; sPLA2-III inh: inactive

What do the screens show for `CC(C)NC(=O)c1ccc(-c2ccccc2C(F)(F)F)o1`?
PLCg1 inh: inactive; ADAM10 inh: inactive; ADAM17 inh: inactive; proKLK7 act: inactive; PLC-beta3 inh: inactive; sPLA2-III inh: inactive

How did O=C(NCc1ccc(Cl)cc1)O[C@H]1CC[C@@]23CCCN2C(=O)CCC[C@H]3C1 do in these assays?
PLCg1 inh: inactive; ADAM10 inh: inactive; ADAM17 inh: inactive; PLC-beta3 inh: inactive; sPLA2-III inh: inactive

Results for Cc1cccn2c(=O)c3cc(C(=O)NCC4CCCO4)c(=N)n(C4CCCCC4)c3nc12 (stereo not given) ?
PLCg1 inh: inactive; ADAM10 inh: inactive; ADAM17 inh: inactive; proKLK7 act: 25; PLC-beta3 inh: inactive; sPLA2-III inh: inactive; proKLK7 act conf: inactive; EDANS-DABCYL int: inactive

Results for O=S(=O)(c1ccccc1)c1cnc2ccccc2c1 ?
PLCg1 inh: inactive; ADAM10 inh: inactive; ADAM17 inh: inactive; proKLK7 act: inactive; PLC-beta3 inh: inactive; sPLA2-III inh: inactive

Results for Cc1cc(C)n2cc(CSc3ncn[nH]3)nc2n1 ?
PLCg1 inh: inactive; ADAM10 inh: inactive; ADAM17 inh: inactive; proKLK7 act: 28; PLC-beta3 inh: inactive; sPLA2-III inh: inactive; proKLK7 act conf: inactive; EDANS-DABCYL int: 6.8

What do the screens show for `CCC[C@H]1[C@@H](OC(=O)NCCc2c[nH]c3ccccc23)CC[C@@]23CCCN2C(=O)CCC[C@@H]13`?
PLCg1 inh: inactive; ADAM10 inh: inactive; ADAM17 inh: inactive; PLC-beta3 inh: inactive; sPLA2-III inh: inactive

Results for CCN(CC)C(=O)CSc1nnc(-c2ccc(C(C)(C)C)cc2)n1-c1ccc(Cl)cc1 ?
PLCg1 inh: inactive; ADAM10 inh: inactive; ADAM17 inh: inactive; proKLK7 act: inactive; PLC-beta3 inh: inactive; sPLA2-III inh: inactive

What do the screens show for `COc1ccc2cc3cc(C(=O)NCc4cccnc4)oc3nc2c1`?
PLCg1 inh: inactive; ADAM10 inh: inactive; ADAM17 inh: inactive; proKLK7 act: 45; PLC-beta3 inh: inactive; sPLA2-III inh: inactive; proKLK7 act conf: 54; EDANS-DABCYL int: 53

How did Cn1c(=O)c2cc(S(=O)(=O)N3CCN(c4ccccc4Cl)CC3)ccc2n(C)c1=O do in these assays?
PLCg1 inh: inactive; ADAM10 inh: inactive; ADAM17 inh: inactive; proKLK7 act: inactive; PLC-beta3 inh: inactive; sPLA2-III inh: inactive
